Reference: PubChem BioAssay (EPA / NIEHS)
Records with an inconclusive call do not appear. The source made the active and inactive calls. How the source made its calls, unless noted: active means hit-call score of the fitted dose curve at least 0.9, where 1 is the maximum; inactive means score below 0.9.

Key:
[1] = CCTE_Shafer_MEA_dev_burst_rate: CCTE's Neural Network Formation Assay for Burst Rate, Shafer Lab (AID 2284042)
Summary of the method: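 Cells plated, treated day 0; recorded DIV 5, 7, 9, 12; fed and re-treated DIV 5, 9. Endpoint: bursts per recording time, active-electrode well mean, trapezoidal AUC, fitted in decreasing direction against DMSO baseline.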

[2] = CCTE_Shafer_MEA_dev_bursting_electrodes_number: CCTE's Neural Network Formation Assay for Number of Bursting Electrodes, Shafer Lab (AID 2284043; active means hit-call score of the fitted dose curve at least 0.9, where 1 is the maximum;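 on AC50: potency is for loss of bursting electrodes relative to DMSO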)
Summary of the method: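 Read-out is the per-well number of electrodes bursting at least once every 2 minutes, recorded on days 5, 7, 9 and 12 and collapsed by trapezoidal area under the curve. Cultures were primary rat cortical neurons on MEA plates, treated continuously from plating.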

[3] = CCTE_Shafer_MEA_dev_per_burst_interspike_interval: CCTE's Neural Network Formation Assay for Burst Interspike Interval, Shafer Lab (AID 2284044)
Summary of the method: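 Readout is the average time between spikes inside single-electrode bursts, taken as a well mean across bursting electrodes. Cortical neurons from rat developed networks on MEA plates under continuous 12-day exposure; recordings on days 5, 7, 9 and 12 were integrated by trapezoidal AUC.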

[4] = CCTE_Shafer_MEA_dev_burst_duration_mean: CCTE's Neural Network Formation Assay for Mean Burst Duration, Shafer Lab (AID 2284045)
Summary of the method: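 Read-out: average first-to-last-spike interval within single-electrode bursts, averaged over bursting electrodes per well, then summarised as area under the curve across days 5, 7, 9 and 12. Developing rat cortical networks were exposed from day 0.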

[5] = CCTE_Shafer_MEA_dev_interburst_interval_mean: CCTE's Neural Network Formation Assay for Mean Interburst Interval, Shafer Lab (AID 2284046);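 further: well-mean interburst interval of bursting electrodes as AUC over four recording days; curve fitted for decrease in interburst interval relative to DMSO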
Summary of the method: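 Developing rat cortical networks on 48-well MEAs receive compound from the day of plating. Burst intervals from each active electrode are averaged per well, and AUC over the recording days is fitted in the negative direction against DMSO.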

[6] = CCTE_Shafer_MEA_dev_inter_network_spike_interval_mean: CCTE's Neural Network Formation Assay for Mean Inter-network Spike Interval, Shafer Lab (AID 2284047);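 on AC50: potency for a decrease in mean inter-network spike interval below DMSO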
Summary of the method: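 Rat cortical cultures, 1.5 x 10^5 cells/well on 48-well MEA plates; continuous exposure days 0–12, medium and compound refreshed DIV 5, 9. Mean time between consecutive network-spike peaks; AUC across DIV 5/7/9/12; DMSO baseline, negative fitting direction.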

[7] = CCTE_Shafer_MEA_dev_network_spike_number: CCTE's Neural Network Formation Assay for Number of Network Spikes, Shafer Lab (AID 2284048)
Summary of the method: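 Developing networks of primary rat cortical neurons are treated over 12 days starting at plating, with media and compound fully replaced on DIV 5 and 9. Network spike counts from four recording days are integrated as trapezoidal AUC.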

[8] = CCTE_Shafer_MEA_dev_network_spike_peak: CCTE's Neural Network Formation Assay for Mean Number of Electrodes in Network Spike, Shafer Lab (AID 2284049);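 on AC50: fitted for loss of signal meaning fewer electrodes in network spikes than DMSO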
Summary of the method: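 Rat cortical primary culture, 1.5 x 10^5 cells/well, 48-well MEA (16 electrodes/well). Dosing day 0 through DIV 12, full media/compound exchange DIV 5, 9. AxIS adaptive spike detection; AUC over days 5/7/9/12; loss-of-signal vs DMSO.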

[9] = CCTE_Shafer_MEA_dev_spike_duration_mean: CCTE's Neural Network Formation Assay for Mean Spike Duration, Shafer Lab (AID 2284051);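 further: mean network spike duration pooled as area under curve over DIV 5 to 12 recordings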;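 on AC50: potency for a decrease in mean network spike duration versus DMSO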
Summary of the method: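 Readout is the average length of network spikes, clustered firing across electrodes, summed over DIV 5, 7, 9 and 12 as area under the curve. Neurons from rat cortex developed networks on MEA plates under continuous 12-day exposure.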

[10] = CCTE_Shafer_MEA_dev_network_spike_duration_std: CCTE's Neural Network Formation Assay for Standard Deviation of Network Spike Duration, Shafer Lab (AID 2284052);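 further: area under curve of spike duration SD across recording days 5 to 12; hits are decreases in network spike duration SD versus DMSO vehicle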
Summary of the method: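 Read-out is the trapezoidal area-under-the-curve across recordings made on days 5, 7, 9 and 12, fitted in the negative direction against DMSO baseline. Neurons were primary rat cortical cells treated from day 0, with treatment renewed at each feed.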

[11] = CCTE_Shafer_MEA_acute_AB: CCTE's Alamar Blue Assay for Cytotoxicity in the Neural Acute Assay, Shafer Lab (AID 2284069; active means hit-call score of the fitted dose curve at least 0.9, where 1 is the maximum;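 further: active compounds lower the viability signal compared with DMSO wells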)
Summary of the method: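 Metabolic activity in chemically exposed rat cortical neurons (MEA cultures, day 13/15 post-plating) measured via CellTiter Blue resazurin reduction, 544/590 nm fluorescence; fitted relative to DMSO, with signal loss indicating reduced viability.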

[12] = CCTE_Shafer_MEA_dev_AB: CCTE's Alamar Blue Assay for Cytotoxicity in the Neural Network Formation Assay, Shafer Lab (AID 2284083; active means hit-call score of the fitted dose curve at least 0.9, where 1 is the maximum;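 further: twelve days of exposure from plating with re-dosing on DIV 5 and 9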)
Summary of the method: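 Fluorescent resazurin reduction serves as the viability read-out, with DMSO as negative control and baseline. Cells were primary rat cortical neurons grown on MEA plates and dosed from day 0 to day 12, treatment renewed on DIV 5 and 9.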

[13] = CCTE_Shafer_MEA_acute_LDH: CCTE's Lactate Dehydrogenase Assay for Cytotoxicity in the Neural Acute Assay, Shafer Lab (AID 2284086; active means hit-call score of the fitted dose curve at least 0.9, where 1 is the maximum;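 further: active means LDH release rises above DMSO vehicle level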)
Summary of the method: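 Primary rat cortical neurons on 48-well MEA plates, treated on day 13 or 15 post-plating. After the 40-min recording with compound, medium LDH release was read by absorbance at 490 nm. Gain of signal was fitted against DMSO negative control.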

[14] = CCTE_Shafer_MEA_dev_mutual_information_norm: CCTE's Neural Network Formation Assay for Mutual Information Normalization, Shafer Lab (AID 2284091)
Summary of the method: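 Developing rat cortical networks on 16-electrode MEA wells are treated throughout formation (DIV 0–12). Shared electrode information is recorded four times, converted to area-under-curve, and fitted for decreases against DMSO vehicle.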

[15] = CCTE_Shafer_MEA_dev_correlation_coefficient_mean: CCTE's Neural Network Formation Assay for Mean Correlation Coefficient, Shafer Lab (AID 2284093)
Summary of the method: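 Read-out: well-mean correlation coefficient of spike trains between electrode pairs, collapsed over four recording days as trapezoidal area-under-the-curve. Developing rat cortical neuron networks grown on MEAs received test chemical continuously from plating.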

[16] = tested on: DIO2 (gene 1734); test: CCTE_GLTED_hDIO2: CCTE's human Deiodinase 2 (DIO2) Inhibition Assay, Great Lakes Toxicology and Ecology Division (GLTED) Lab (AID 2284050; active means hit-call score of the fitted dose curve at least 0.9, where 1 is the maximum)
Summary of the method: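 Cell-free human DIO2 enzyme was incubated with test chemical for 3 h; iodide liberated from substrate was then quantified by the Sandell-Kolthoff reaction (absorbance), run in triplicate. Loss of signal versus DMSO baseline indicated inhibition.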

[17] = tested on: DIO3 (gene 1735); test: CCTE_GLTED_hDIO3: CCTE's human Deiodinase 3 (DIO3) Inhibition Assay, Great Lakes Toxicology and Ecology Division (GLTED) Lab (AID 2284055; active means hit-call score of the fitted dose curve at least 0.9, where 1 is the maximum;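 further: potency is for inhibition seen as loss of released iodide signal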)
Summary of the method: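 Cell-free assay with human DIO3 enzyme produced by adenovirus expression; enzyme incubated with test chemical for 3 hours. Liberated iodide then measured by Sandell-Kolthoff absorbance; loss of signal versus DMSO baseline indicates inhibition, run in triplicate.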

[18] = CCTE_Shafer_MEA_dev_LDH: CCTE's Lactate Dehydrogenase Assay for Cytotoxicity in the Neural Network Formation Assay, Shafer Lab (AID 2284068; active means hit-call score of the fitted dose curve at least 0.9, where 1 is the maximum;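 further: exposure for twelve days from plating with re-dosing on DIV 5 and 9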)
Summary of the method: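 Cytotoxicity companion to network-formation recordings: rat cortical neurons received compound over 12 days of development, re-dosed at DIV 5 and 9 feeds. Viability was inferred from LDH enzyme activity relative to DMSO.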

[19] = UKN5_HCS_SBAD2_cell_viability: Viability Assessment in the University of Konstanz (UKN) Leist Lab Neurite Outgrowth Assay in human iPSC-derived immature Dorsal Root Ganglia Neurons (UKN5) (AID 2284056)
Summary of the method: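 iPSC-derived immature peripheral neurons (SBAD2) seeded on Matrigel with CHIR99021, SU5402 and DAPT, dosed 1 h later for 24 h. Viability from Hoechst H-33342 and calcein-AM live staining, high-content imaging; bidirectional fit versus DMSO.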

[20] = UKN5_HCS_SBAD2_neurite_outgrowth: University of Konstanz (UKN) Leist Lab Neurite Outgrowth Assay in human iPSC-derived immature Dorsal Root Ganglia Neurons (UKN5) (AID 2284070); details: actives raise or lower the signal
Summary of the method: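 Human iPSC-derived immature DRG neurons (SBAD2) on Matrigel with CHIR99021 (1.5 uM), SU5402 (5 uM), DAPT (5 uM); compounds added 1 h post-seeding for 24 h. Calcein-AM neurite area imaged; bidirectional fit vs DMSO.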

Measured: AC50

OB(O)O
not listed: [16] | [17] | [18] | [19] | [20]
inactive: all other assays above

CSC(=O)c1cccc2nnsc12
not listed: [2] | [11] | [16] | [17] | [18] | [19] | [20]
inactive: all other assays above

Oc1ccc(C(c2ccc(O)cc2)C(Cl)(Cl)Cl)cc1
active: [2] 10 µM | [8] 12.9 µM | [16] 100 µM | [9] 4.75 µM | [17] 143 µM
not listed: [3] | [11] | [19] | [20]
inactive: all other assays above

S=C([S-])NCCNC(=S)[S-].[Mn+2]
active: [6] 1.19 µM | [19] 7.5 µM | [20] 4.28 µM
not listed: [2] | [11] | [13] | [16] | [17]
inactive: all other assays above
